# Laboratory results from PubChem BioAssay (Tox21).
# Where “and” joins values, the source holds several entries; their conditions need not be identical. Equal values may be shown once. Results filed as inconclusive are left out. Entries that show only a call come without a potency. Calls of active or inactive are those of the source. Calls follow the shape of the dose curve; as a rule, active = well fitted cell-killing curve with a large enough effect in the repeat runs; inconclusive = weak or mixed curves, or effect the other way; inactive = flat fitted curve, though single readings scatter.
# Key:
# [1] = cAMP Responsive Elements (CRE) small molecule antagonists, cell-based qHTS assay: qHTS cell viability counter screen (AID 2060913); conditions: CRE-bla HEK293T viability, CellTiter-Glo luminescence, 5 h; series mostly up to 92.4 µM; also: nearly all actives have a fitted effect of over 40% in size
# Method in brief: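 HEK293T CRE-bla, 2,000 cells/well, 18 h preincubation; cpd in DMSO + NKH477 0.25 uM final, 3 h 37 C/5% CO2; LiveBLAzer 2 h RT, then CellTiter-Glo 30 min RT, luminescence.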
# [2] = cAMP Responsive Elements (CRE) small molecule agonists, cell-based qHTS assay: qHTS cell viability counter screen (AID 2060914); conditions: CRE-bla HEK293T viability, CellTiter-Glo luminescence, 5 h; series mostly up to 92.4 µM; also: nearly all actives have a fitted effect of over 50% in size
# Method in brief: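 In the same wells as the reporter read, viability of CRE-bla HEK 293T cells was quantified by CellTiter-Glo luminescence after a 3 h compound exposure.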
# Potency is read from the fitted curve at half-maximal effect.
SMILES,Potency [1],Potency [2]
O.O.O.O.O.O.O=S(=O)([O-])[O-].[Ni+2],inactive,inactive
CN(C)CCC#N,inactive,inactive
[P]#[In],inactive,inactive
Cc1cc(O)ccc1Cl,inactive,inactive
CCOP(=O)(Sc1ccccc1)Sc1ccccc1,inactive,inactive
CN1C2CCC(C)(C)C1CC(OC(=O)C(O)(c1cccs1)c1cccs1)C2 (configuration not stated),inactive,inactive
CC(CC(C#N)(c1ccccc1)c1ccccc1)N(C)C (configuration not stated),inactive,inactive
O=C(O)CC(O)(CC(=O)O)C(=O)O,inactive,inactive
ClCC1CO1 (configuration not stated),inactive,inactive
NC(=O)CI,inactive,inactive
c1ccc(P(c2ccccc2)c2ccccc2)cc1,inactive,inactive
S=C=Nc1cccc2ccccc12,inactive,inactive
O=C(CCN1CC1)OCC(CO)(COC(=O)CCN1CC1)COC(=O)CCN1CC1,inactive,inactive
Clc1cnc(Oc2ccc(Oc3ncc(Cl)cc3Cl)cc2)c(Cl)c1,inactive,inactive
CC#Cc1cc(C)nc(Nc2ccccc2)n1,inactive,inactive
COc1c(C(C)(C)C)cc([N+](=O)[O-])c(C)c1[N+](=O)[O-],inactive,inactive
CC1(C)CC(=O)CC(C)(C)N1[O],inactive,inactive
CCC(CC)Nc1c([N+](=O)[O-])cc(C)c(C)c1[N+](=O)[O-],inactive,inactive
CCCCC/C=C\C/C=C\C/C=C\C/C=C\CCCC(=O)NCC(=O)O,inactive,inactive

SMILES,Potency [1],Potency [2]
COC(=O)COc1ccc(Cl)cc1Cl,inactive,inactive
O=c1oc2ccccc2c(O)c1C1CCCc2ccccc21 (configuration not stated),inactive,inactive
ClP(Cl)(Cl)(Cl)Cl,inactive,inactive
CC(Cc1ccc(OCC(=O)O)cc1)NCC(O)c1csc(C(F)(F)F)n1 (configuration not stated),inactive,inactive
S=C=Nc1ccccc1,inactive,inactive
CCCCOC(=O)c1ccccc1N,inactive,inactive
O=[N+]([O-])c1ccc(CCl)cc1,inactive,inactive
O=C(Cl)C(Cl)(Cl)Cl,inactive,inactive
c1cc[c]([Sb]([c]2ccccc2)[c]2ccccc2)cc1,inactive,inactive
O=c1[nH]c2ccccc2c(=O)o1,inactive,inactive
COP(=S)(OC)Oc1nc(Cl)c(Cl)cc1Cl,inactive,inactive
C=CC#N,inactive,inactive
CC(C)(C)OC(=O)c1ncn2c1[C@@H]1CCCN1C(=O)c1c(Br)cccc1-2,inactive,inactive
CCCOC(=O)c1cncn1C(C)c1ccccc1 (configuration not stated),inactive,inactive
CCOP(=S)(OCC)Oc1cnc2ccccc2n1,inactive,inactive
O=C(O)c1ccccn1,inactive,inactive
C=CC(=O)OCCO,inactive,inactive
SCc1ccco1,inactive,inactive
CCOP(=S)(OCC)Oc1nc(Cl)n(C(C)C)n1,inactive,inactive

SMILES,Potency [1],Potency [2]
CCN(CC)C(=S)S,inactive,inactive
Cc1cc(C)c(C2=C(OC(=O)CC(C)(C)C)C3(CCCC3)OC2=O)c(C)c1,inactive,inactive
CCCC[N+]1(C)CCCCC1,inactive,inactive
CCC(C)(c1ccc(O)cc1)c1ccc(O)cc1,inactive,inactive
ClC1=C(Cl)[C@]2(Cl)[C@@H]3[C@@H](Cl)[C@H](Cl)C[C@@H]3[C@@]1(Cl)C2(Cl)Cl,inactive,inactive
O=C1NCN(c2ccccc2)C12CCN(CC1COc3ccccc3O1)CC2 (configuration not stated),inactive,inactive
Cc1ncsc1CCCl,inactive,inactive
Cc1ccccc1[N+](=O)[O-],inactive,inactive
CCOP(=S)(OCC)OC(Cl)C(Cl)(Cl)Cl (configuration not stated),inactive,inactive
ClCCN1CCOCC1,inactive,inactive
CC(C)(c1ccc(OCC2CO2)cc1)c1ccc(OCC2CO2)cc1 (configuration not stated),inactive,inactive
CCOC(=O)NC(=S)Nc1ccccc1NC(=S)NC(=O)OCC,inactive,inactive
CCCCCCCCCC(CC)c1ccc(S(=O)(=O)O)cc1 (configuration not stated),inactive,inactive
CCOc1ccc(N)cc1,inactive,inactive
C[N+](=O)[O-],inactive,inactive
CCC1(CC)C(=O)NC(=O)NC1=O,inactive,inactive
Clc1ccc(CO/N=C(\Cn2ccnc2)c2ccc(Cl)cc2Cl)c(Cl)c1,inactive,inactive
CN(C)C(=S)SSC(=S)N(C)C,12 µM (active) and 9.69 µM (active) and 7.5 µM (active),12 µM (active) and 27.3 µM (active) and 16.8 µM (active)
